Test results reported in PubChem BioAssay AID1159580 (chemical genetic matrix, 2015).
Hit rate of the full screen: of about 5,500 compounds, about 2,000 (36%) were called active. Not shown: some 18% with an inconclusive outcome. No stated cut-off is given here; in the data, active means normalized growth mostly below about 0.91 (no sharp cut-off); inconclusive means no clear call, values can overlap the other calls; inactive means mostly above about 0.92. This is one part of the list.

Experiment: chemical genetic growth profiling, strain panel (AID 1159580);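 further: tested at 20 µM; growth read once vehicle control cultures reached saturation at 30 °C; 1 = growth at the plate median or of vehicle wells; lower values mean less growth of the strain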
Settings: growth OD

Measured: normalized growth

NC(=O)NC1NC(=O)NC1=O (configuration not stated)
inactive: S. cerevisiae deletion strains, locus YJR075W, strain HOC1, hits give low values 1.01 | S. cerevisiae deletion strains, locus YKL009W, strain mrt4, hits give low values 0.989 | S. cerevisiae deletion strains, locus YKL068W, hits give low values 0.987 | S. cerevisiae deletion strains, locus YKL085W, strain MDH1 (second series), hits give low values 0.981 | S. cerevisiae deletion strains, locus YKL085W, strain MDH1, hits give low values 0.981 | S. cerevisiae deletion strains, locus YKL160W, strain elf1, hits give low values 0.979 | S. cerevisiae deletion strains, locus YKL190W, strain CNB1, hits give low values 0.997 | S. cerevisiae deletion strains, locus YKR001C, strain vps1, hits give low values 0.984 | S. cerevisiae deletion strains, locus YKR026C, strain gcn3, hits give low values 1 | S. cerevisiae deletion strains, locus YKR091W, strain srl3, hits give low values 1 | S. cerevisiae deletion strains, locus YLL001W, strain dnm1, hits give low values 1 | S. cerevisiae deletion strains, locus YLL026W, hits give low values 1.01 | S. cerevisiae deletion strains, locus YLL041C, strain sdh2, hits give low values 1 | S. cerevisiae deletion strains, locus YLR027C, strain aat2, hits give low values 1 | S. cerevisiae deletion strains, locus YLR039C, strain RIC1, hits give low values 1.03 | S. cerevisiae deletion strains, locus YLR058C, strain SHM2, hits give low values 0.99 | S. cerevisiae deletion strains, locus YLR102C, strain apc9, hits give low values 0.987 | S. cerevisiae deletion strains, locus YLR113W, strain HOG1, hits give low values 1.04 | S. cerevisiae deletion strains, locus YLR221C, strain rsa3, hits give low values 0.998 | S. cerevisiae deletion strains, locus YLR258W, strain gsy2, hits give low values 1 | S. cerevisiae deletion strains, locus YLR262C, strain YPT6 (second series), hits give low values 1.02 | S. cerevisiae deletion strains, locus YLR262C, strain YPT6, hits give low values 0.965 | S. cerevisiae deletion strains, locus YLR268W, strain sec22, hits give low values 0.917 | S. cerevisiae deletion strains, locus YLR320W, strain mms22, hits give low values 1 | S. cerevisiae deletion strains, locus YLR330W, strain CHS5, hits give low values 0.991 | S. cerevisiae deletion strains, locus YLR342W, strain FKS1 (second series), hits give low values 1.06 | S. cerevisiae deletion strains, locus YLR342W, strain FKS1, hits give low values 1 | S. cerevisiae deletion strains, locus YLR357W, strain rsc2, hits give low values 0.968 | S. cerevisiae deletion strains, locus YLR370C, strain arc18, hits give low values 1 | S. cerevisiae deletion strains, locus YLR371W, strain rom2, hits give low values 0.971 | S. cerevisiae deletion strains, locus YLR384C, strain iki3, hits give low values 1.01 | S. cerevisiae deletion strains, locus YLR418C, strain cdc73, hits give low values 0.965 | S. cerevisiae deletion strains, locus YML016C, strain PPZ1, hits give low values 0.987 | S. cerevisiae deletion strains, locus YML032C, strain rad52, hits give low values 0.981 | S. cerevisiae deletion strains, locus YML120C, strain ndi1, hits give low values 1.01 | S. cerevisiae deletion strains, locus YML124C, strain tub3, hits give low values 0.978 | S. cerevisiae deletion strains, locus YMR058W, strain fet3, hits give low values 1.01 | S. cerevisiae deletion strains, locus YMR078C, strain ctf18, hits give low values 0.976 | S. cerevisiae deletion strains, locus YMR125W, strain sto1, hits give low values 1 | S. cerevisiae deletion strains, locus YMR129W, hits give low values 1 | S. cerevisiae deletion strains, locus YMR205C, strain PFK2, hits give low values 0.982 | S. cerevisiae deletion strains, locus YMR223W, strain ubp8, hits give low values 1 | S. cerevisiae deletion strains, locus YMR231W, strain pep5, hits give low values 0.994 | S. cerevisiae deletion strains, locus YMR263W, strain SAP30, hits give low values 0.988 | S. cerevisiae deletion strains, locus YMR307W, strain GAS1, hits give low values 1.01 | S. cerevisiae deletion strains, locus YNL067W, strain RPL9B, hits give low values 0.982 | S. cerevisiae deletion strains, locus YNL071W, strain lat1, hits give low values 1.01 | S. cerevisiae deletion strains, locus YNL128W, strain TEP1, hits give low values 0.997 | S. cerevisiae deletion strains, locus YNL153C, strain GIM3, hits give low values 0.987 | S. cerevisiae deletion strains, locus YNL183C, strain NPR1, hits give low values 0.977 | S. cerevisiae deletion strains, locus YNL209W, strain ssb2, hits give low values 1 | S. cerevisiae deletion strains, locus YNL233W, strain BNI4, hits give low values 0.978 | S. cerevisiae deletion strains, locus YNL248C, strain rpa49, hits give low values 0.999 | S. cerevisiae deletion strains, locus YNL250W, strain rad50, hits give low values 0.981 | S. cerevisiae deletion strains, locus YNL271C, strain bni1, hits give low values 0.977 | S. cerevisiae deletion strains, locus YNL298W, strain CLA4, hits give low values 0.985 | S. cerevisiae deletion strains, locus YNL307C, strain MCK1, hits give low values 0.985 | S. cerevisiae deletion strains, locus YNL322C, strain KRE1 (second series), hits give low values 0.986 | S. cerevisiae deletion strains, locus YNL322C, strain KRE1, hits give low values 0.998 | S. cerevisiae deletion strains, locus YNR049C, strain mso1, hits give low values 1.01 | S. cerevisiae deletion strains, locus YNR052C, strain pop2, hits give low values 0.992 | S. cerevisiae deletion strains, locus YOL006C, strain TOP1, hits give low values 0.996 | S. cerevisiae deletion strains, locus YOL012C, strain htz1 0.886 | S. cerevisiae deletion strains, locus YOL147C, strain pex11, hits give low values 0.983 | S. cerevisiae deletion strains, locus YOR001W, strain rrp6, hits give low values 1 | S. cerevisiae deletion strains, locus YOR061W, strain CKA2, hits give low values 0.991 | S. cerevisiae deletion strains, locus YOR069W, strain VPS5, hits give low values 0.99 | S. cerevisiae deletion strains, locus YOR070C, strain gyp1, hits give low values 1 | S. cerevisiae deletion strains, locus YOR080W, strain dia2, hits give low values 0.993 | S. cerevisiae deletion strains, locus YOR083W, strain WHI5, hits give low values 0.992 | S. cerevisiae deletion strains, locus YOR106W, strain vam3, hits give low values 0.99 | S. cerevisiae deletion strains, locus YOR136W, strain idh2, hits give low values 0.993 | S. cerevisiae deletion strains, locus YOR144C, strain elg1, hits give low values 0.984 | S. cerevisiae deletion strains, locus YOR184W, strain ser1, hits give low values 0.967 | S. cerevisiae deletion strains, locus YOR231W, strain MKK1, hits give low values 1.03 | S. cerevisiae deletion strains, locus YOR265W, strain rbl2, hits give low values 1.03 | S. cerevisiae deletion strains, locus YOR270C, strain vph1, hits give low values 1.03 | S. cerevisiae deletion strains, locus YOR290C, strain snf2, hits give low values 1.03 | S. cerevisiae deletion strains, locus YOR316C, strain cot1, hits give low values 0.977 | S. cerevisiae deletion strains, locus YPL051W, strain arl3, hits give low values 1 | S. cerevisiae deletion strains, locus YPL055C, strain LGE1, hits give low values 1.01 | S. cerevisiae deletion strains, locus YPL078C, strain atp4, hits give low values 1 | S. cerevisiae deletion strains, locus YPL106C, strain sse1, hits give low values 0.977 | S. cerevisiae deletion strains, locus YPL240C, strain hsp82, hits give low values 1.01 | S. cerevisiae deletion strains, locus YPL241C, strain CIN2, hits give low values 0.992 | S. cerevisiae deletion strains, locus YPL256C, strain CLN2, hits give low values 1.03 | S. cerevisiae deletion strains, locus YPR119W, strain clb2, hits give low values 0.982 | S. cerevisiae deletion strains, locus YPR141C, strain kar3, hits give low values 0.98 | S. cerevisiae deletion strains, locus YPR163C, strain tif3, hits give low values 0.981 | S. cerevisiae deletion strains, locus YPR167C, strain met16, hits give low values 0.979 | S. cerevisiae deletion strains, strain wtn01, hits give low values 0.971 | S. cerevisiae strains, strain wild type, hits give low values 0.996
